The values that follow come from PubChem BioAssay (NCI).

Structures are written as SMILES. The panel holds about 83,000 compounds, 20% with a hit somewhere; the sample as a whole holds those more often.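 Negative percent growth values reflect cell death: -40 means 40% of the cells present at the start died, and -100 means all died.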 Active and inactive are the calls of the source. How the source made its calls: active means growth percent below 10; inactive means the rest.

This assay relates to MDA-MB-468 breast. The assay is described as follows: NCI-60 one-dose screen, 48 h (100 = growth as untreated, 0 = no growth, -100 = all killed). The following applies: 10 µM unless noted.
With `COc1cc(OC)c(C2C(Cl)C(=O)N2Nc2ncnc3ccccc23)cc1OC` (stereo not drawn), the growth was 92.5% (inactive).

Regarding `Cc1ccc(-c2csc(NC(=O)CCCCl)n2)cc1`, the growth is 93.3% (inactive).

With `Cc1cc(C)n(C(=O)CSc2nc3sc4c(c3c(=O)n2-c2ccccc2)CCCCC4)n1`, the growth was 111% (inactive).

`COc1cc(Nc2ncccc2/C=C/C(=O)c2cc(OC)c(OC)c(OC)c2)cc(OC)c1OC`: the growth is -2.82% (active).

For the compound `COC(=O)[C@H](C)NC(=O)[C@@H](OC)[C@@H]1Cc2cc3cc(OC4CC(OC5CC(O)C(O)C(C)O5)C(O)C(C)O4)c(C)c(O)c3c(O)c2C(=O)[C@H]1OC1CC(OC2CC(OC3CC(C)(O)C(O)C(C)O3)C(O)C(C)O2)C(O)C(C)O1` (stereo partly drawn), the growth is -36.2% (active).

As to `COC1CC(N)C2OC(c3ccccc3)OCC2O1` (stereo not drawn), the growth is 109% (inactive).

On to `O=C(N/N=C/c1ccc(F)cc1)c1ccccc1Nc1cccc(C(F)(F)F)c1`, for which the growth was 83.9% (inactive).

`COc1ccc(/C(=C\c2ccc3c(c2)OCO3)C(=O)Nc2nc3ccc(F)cc3s2)cc1OC`: the growth was 115% (inactive).

For the compound `COc1cc([C@@H]2c3cc4c(cc3C(Br)[C@H]3COC(=O)[C@H]23)OCO4)cc(OC)c1OC` (stereo partly drawn), the growth is -49.3% (active).

On to `NC1C(N)C(N)C1N` (stereo not drawn), for which the growth is 122% (inactive).

For `O=C1/C(=C/C=C/c2ccco2)SC(=S)N1C1CCCCC1`, the growth is 43.4% (inactive).

As for `COc1ccc(-c2nc(N3CCCC3=O)sc2Br)cc1OC`, the growth was 94.8% (inactive).

For `COc1cc2c(c(OC)c1OC)-c1ccc(NNC(=S)N(Cc3cccc(C[N+](Cc4cccc(CNC56CC7CC(CC(C7)C5)C6)c4)(Cc4cccc(CNC56CC7CC(CC(C7)C5)C6)c4)Cc4cccc(CN(C(=S)NNc5ccc6c(cc5=O)[C@@H](NC(C)=O)CCc5cc(OC)c(OC)c(OC)c5-6)C56CC7CC(CC(C7)C5)C6)c4)c3)C34CC5CC(CC(C5)C3)C4)c(=O)cc1[C@@H](NC(C)=O)CC2` (stereo partly drawn), the growth was -52.7% (active).
